Results reported in PubChem BioAssay AID2289 (National Center for Advancing Translational Sciences (NCATS), 2010).
Among all 340,000 compounds or so, about 3,300 (0.97%) were called active. About 9% were inconclusive and are not listed. Calls follow the shape of the dose curve; as a rule, active = well fitted inhibition curve with a large enough effect; inconclusive = small, poorly fitted or top-dose-only effect, or effect the other way; inactive = flat fitted curve, though single readings scatter. Some of the results follow.

test: qHTS Assay for Modulators of miRNAs and/or Inhibitors of miR-21; conditions: HeLa miR-21-FLuc reporter, luciferase luminescence, 48 h; actives lower the signal; also: nearly all actives have a fitted effect of over 55% in size
Method in brief: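 HeLa cells endogenously expressing miR-21, stably carrying CMV-driven firefly luciferase with a downstream miR-21 binding site, 2000 cells/well. Titrations up to approximately 40 uM, 48 hours; luciferase luminescence read.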
Potency is read from the fitted curve at half-maximal effect.

Potency, active:
Cc1cc(C)c(C#N)c(SCc2cn3ccccc3n2)n1 18.5 µM, Cc1ccc(CNC(=O)c2ccc(NC(=O)c3nsc4ccccc34)cc2)cc1 1.65 µM, CCCn1cnc2cc(NCc3ccc(Br)cc3)ccc21 7.36 µM, CCOC(=O)c1sc2nc3c(cc2c1N)COC(C)(C)C3 1.17 µM, C=CCn1c(C)nc2c(sc3nc4c(cc32)COC(C)(C)C4)c1=O 0.656 µM, Cn1cc([N+](=O)[O-])c(C(=O)Nc2ccc(-c3nc4ccccc4o3)cc2)n1 7.36 µM, Cc1ccc(OC(=O)c2cccc(S(=O)(=O)N3CCCC3)c2)c(-n2nc3ccccc3n2)c1 2.61 µM, CCSc1nc2c(cnn2-c2ccccc2)c(=O)n1N 2.33 µM, C/C(CC(=O)Nc1cc(C)cc(C)c1)=N\NC(=O)c1ccccn1 4.65 µM, O=C(/C=C/c1ccccc1)NCCC1=CCCCC1 5.85 µM, Cc1cc(C)n2cc(CSc3nc4ccccc4s3)nc2n1 4.65 µM, N/C(Cc1cccs1)=N\OC(=O)COc1ccccc1Cl 14.7 µM, CN1CCc2c(sc(/N=C/c3cc(Cl)ccc3O)c2C#N)C1 6.56 µM, CC(C)(C)C(=O)Nc1nnc(CCc2ccccc2)s1 2.93 µM, COc1ccc(/C(C)=N/NC(=O)c2ccccc2N)cc1 18.5 µM, CCS(=O)(=O)N1Cc2ccccc2CC1C(=O)Nc1nc2ccc(F)cc2s1 (stereo unspecified) 4.65 µM, Cc1ccc(C2=N/C(=C\N3CCCCC3)C(=O)O2)cc1 1.65 µM, O=C(COc1ccccc1)N1CCc2ccccc21 4.65 µM, COc1cccc(C(=O)Nc2cc3c(cc2Br)OCCCO3)c1 2.07 µM, Cc1ccc(-c2cc(C(=O)Nc3cccnc3)[nH]n2)c(O)c1C 2.93 µM, Cc1ccccc1OCc1nc2ccccc2c(=O)n1/N=C/c1ccco1 10.4 µM, O=C(O)c1ccc(N/N=C/C2=Cc3ccccc3OC2)cc1 1.17 µM, O=C(O)c1cc(N/N=C/c2ccc(-c3ccc(F)cc3)o2)ccc1Cl 16.5 µM, O=C(Cn1cnc2ccccc2c1=O)c1ccc(Br)cc1 5.21 µM, Cc1ccc(N=C2NC(=O)/C(=C\c3cccs3)S2)cc1C 10.4 µM, COc1ccc2cnn(-c3ccc(C)cc3)c(=O)c2c1OC 6.56 µM, CC(C)c1ccc(N(C(=O)c2ccco2)C(C(=O)NC2CCCC2)c2ccncc2)cc1 (stereo unspecified) 6.56 µM, NC(=O)c1ccccc1OCc1nc2ccccc2s1 1.47 µM, O=C(O)c1ccccc1OCc1nc2ccccc2s1 3.29 µM, Cc1cc(OCc2nc3ccccc3s2)ccc1N 1.17 µM, OCc1cc(Br)ccc1OCc1nc2ccccc2s1 1.65 µM, CC(C)[C@@H](CO)NC(=O)c1ccc2c3n(nc2c1)-c1ccc(Cl)cc1CO3 1.85 µM, Cc1ccc2c(c1)COc1c3ccc(C(=O)NCCO)cc3nn1-2 5.21 µM, O=C(NCCO)c1ccc2c3n(nc2c1)-c1ccc(Cl)cc1CO3 9.27 µM, O=C(Nc1sc2c(c1C(=O)NCc1ccco1)CCCC2)c1cc(=O)c2ccccc2o1 5.85 µM, COc1ccc(OCc2cc(C(=O)N(C)Cc3nnc(C)o3)no2)c(Cl)c1 14.7 µM, Cc1nnc(CN(C)C(=O)c2cc(COc3ccc(F)cc3Cl)on2)o1 13.1 µM, Cc1cc(CN(C)C(=O)c2cc(COc3ccc(F)cc3Cl)on2)n[nH]1 10.4 µM, S=C(c1ccc(-c2cccc(Cl)c2)o1)N1CCCCC1 1.31 µM, O=[N+]([O-])c1cccc(-c2ccc(C(=S)N3CCOCC3)o2)c1 1.04 µM, N#CCCN1CCN(C(=S)c2ccc(-c3cccc(Cl)c3)o2)CC1 13.1 µM, S=C(c1ccc(-c2ccc(Cl)c(Cl)c2)o1)N1CCOCC1 1.47 µM, S=C(c1ccc(-c2cccc(Cl)c2)o1)N1CCOCC1 3.69 µM, COCCN=C1NN=C(c2ccc(C)c([N+](=O)[O-])c2)CS1 4.14 µM, C=CCSc1nncn1/N=C/c1ccc(OC)cc1 2.61 µM, C=C(C)CSc1nncn1/N=C/c1ccc(OC)cc1 11.7 µM, O=[N+]([O-])c1ccc2nc(-c3ccncc3)[nH]c2c1 18.5 µM, Cn1cccc1-c1nc2ccc([N+](=O)[O-])cc2[nH]1 2.07 µM, Fc1cc2nc(-c3ccncc3)[nH]c2cc1F 16.5 µM, COc1cc(OC)cc(C(=O)Nc2ccc3nc4n(c(=O)c3c2)CCCCC4)c1 2.33 µM, COc1ccc(-c2cc3nc4n(c(=O)c3s2)CCCCC4)cc1 0.369 µM, Cc1ccc(CNC(=O)c2ccc3c(c2)nc2n3CCCC2)cc1 18.5 µM, CC1CCn2c(nc3cc(C(=O)NCc4ccccc4)ccc32)C1 (stereo unspecified) 7.36 µM, CCOc1ccc(CNC(=O)c2ccc3c(c2)nc2n3CCCCC2)cc1 2.07 µM, COc1ccc(CNC(=O)c2ccc3c(c2)nc2n3CCCCC2)cc1 4.65 µM, COc1ccc(N=C2C(=Nc3ccc(OC)cc3)N(c3ccccc3)C(=S)N2C(=O)c2ccc(Cl)cc2)cc1 5.21 µM, CCc1ccc(-c2csc(NC(=O)Oc3ccccc3)n2)cc1 3.69 µM, CCc1ccc(-c2csc(NC(=O)COC(=O)CCc3nc4ccccc4s3)n2)cc1 2.07 µM, COc1ccc(-c2csc(NC(=O)COC(=O)c3ccco3)n2)cc1 3.69 µM, Cc1nc(N)sc1N=Nc1ccccc1C(F)(F)F 5.21 µM, Cc1nc(N)sc1N=Nc1ccc(F)cc1 4.65 µM, Cc1nc(N)sc1N=Nc1ccc(Br)cc1 0.736 µM, Cc1cccc(-n2ncc3c(N(CCO)CCO)ncnc32)c1 5.21 µM, CCN(c1ccccc1)c1ncnc2c1cnn2-c1ccccc1 7.36 µM, CCCCN(c1ccccc1)c1ncnc2c1cnn2-c1ccc(Cl)cc1 5.85 µM, COCCN(CCOC)c1ncnc2c1cnn2-c1ccc(Cl)cc1 7.36 µM
